Measured values: PubChem BioAssay AID488969 (Vanderbilt High Throughput Screening Facility, 2010)
Over roughly 110,000 compounds, “z-score” has its median near -0.1; the highest 2% begin near 2. What follows is part of a selection rich in the highest values, with near analogues and random picks from the rest. Activity calls are given as the source filed them.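 Rule for the calls: active = z-score in the third read window above 3 or below -3; inactive = the rest.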

target: Metabotropic glutamate receptor 8 (Rattus norvegicus) (UniProt P70579); experiment: mGluR8 Gi/Go-coupled signaling modulation – cell-based, rat, thallium flux, HTS, primary screen (AID 488969); conditions: HEK293 rat mGluR8, GIRK (G protein-gated inwardly rectifying potassium channel) thallium flux, FluoZin2; at 10 µM; stronger effect = higher value; submaximal glutamate (EC20) added with thallium
Sequence (P70579 whole entry, looked up): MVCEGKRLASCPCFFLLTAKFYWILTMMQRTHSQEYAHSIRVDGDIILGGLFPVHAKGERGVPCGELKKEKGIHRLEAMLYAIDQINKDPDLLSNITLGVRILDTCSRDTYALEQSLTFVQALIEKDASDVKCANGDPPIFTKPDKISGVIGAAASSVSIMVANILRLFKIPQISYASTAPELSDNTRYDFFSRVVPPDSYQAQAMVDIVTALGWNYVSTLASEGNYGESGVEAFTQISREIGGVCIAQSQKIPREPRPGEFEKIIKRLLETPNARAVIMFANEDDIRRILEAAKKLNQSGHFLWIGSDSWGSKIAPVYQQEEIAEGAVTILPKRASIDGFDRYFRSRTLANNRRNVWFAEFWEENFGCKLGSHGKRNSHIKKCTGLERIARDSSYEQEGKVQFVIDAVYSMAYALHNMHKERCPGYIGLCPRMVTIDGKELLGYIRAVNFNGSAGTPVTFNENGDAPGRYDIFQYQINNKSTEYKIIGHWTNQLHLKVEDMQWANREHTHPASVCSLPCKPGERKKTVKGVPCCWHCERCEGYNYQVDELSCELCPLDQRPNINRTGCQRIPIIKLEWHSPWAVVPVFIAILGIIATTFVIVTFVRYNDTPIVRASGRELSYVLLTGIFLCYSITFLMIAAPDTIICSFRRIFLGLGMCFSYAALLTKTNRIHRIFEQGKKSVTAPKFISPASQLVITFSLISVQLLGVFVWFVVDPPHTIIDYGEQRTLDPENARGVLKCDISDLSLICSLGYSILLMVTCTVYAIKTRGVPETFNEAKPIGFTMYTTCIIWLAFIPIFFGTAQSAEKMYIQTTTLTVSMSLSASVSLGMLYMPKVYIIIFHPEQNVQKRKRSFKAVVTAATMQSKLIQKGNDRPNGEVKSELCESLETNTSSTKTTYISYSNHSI

SMILES	z-score
O=C(CC1Oc2ccccc2NC1=O)NC1CC1 (stereo not given)	2.19
Cc1ccc(/C=N/NC(=O)c2cccs2)s1	1.3
COc1nc(N2CCOCC2)nc(C)c1[N+](=O)[O-]	-0.535
O=C(CCSCc1ccc(Cl)cc1)NCCC1=CCCCC1	-0.242
CCC(=O)NC(=S)Nc1cccc(Cl)c1N1CCCCC1	0.315
COc1cccc(C(=O)Nc2c(F)c(F)c(F)c(F)c2F)c1	-0.711
Fc1ccc(/C=C2\CCCC3=C2NC(=S)NC3c2ccc(F)cc2)cc1 (stereo not given)	-0.0195
O=C1c2ccccc2C(=O)N1c1ccc(-c2nc3ccccc3o2)cc1	0.248
O=C(N/N=C/c1ccc(OC(=O)c2ccccc2)cc1)c1ccc(CN2CCOCC2)cc1	0.54
O=C(NC1CCCC1)C1CCN(c2nccs2)CC1	0.382
O=S(=O)(NCCCc1ccccc1)c1ccc(Cl)cc1	-0.252
CCN(CC)CCCn1c(C)cc2c(c1=O)C(c1ccccc1)C(C#N)=C(N)O2 (stereo not given)	0.538
c1ccc(COc2ccc(OCCCN3CCCCC3)cc2)cc1	2.89
Cc1c(C(=O)NCC2COc3ccccc3O2)oc2ccc(S(=O)(=O)N(C)C3CCCCC3)cc12 (stereo not given)	-0.0918
O=C(Nc1ccc(N2CCCC2)c(Cl)c1)c1ccc2c(c1)OCCO2	2.58
CCCCNS(=O)(=O)c1ccc(S(=O)(=O)NCc2ccncc2)cc1	2.5
Cc1ccccc1Cn1ccc(NC(=O)c2nc3ncccn3n2)n1	-1.29
Cc1ccc(-c2nnc(-c3ccccc3)o2)cc1	-0.254
CS(=O)(=O)Nc1ccc(C(=O)NCCC2=CCCCC2)cc1	1.28
O=C(CN1C(=O)c2ccccc2C1=O)N1CCN(c2ccccn2)CC1	-0.293
Cc1nnn(C23CC4CC(CC(C4)C2)C3)n1	-0.708
CCOC(=O)CS(=O)(=O)c1ccc(C(F)(F)F)cn1	-0.0154
COc1ccc(O)c(/C=N/n2c(-c3ccco3)csc2=Nc2cccnc2)c1	0.368

SMILES	z-score
O=C(COc1ccc(Cl)cc1Cl)Nc1nc2n(n1)C(c1ccccc1)CC(=O)N2 (stereo not given)	-0.56
Cc1c(N2C(=O)CS/C2=N\N=C\c2ccc(Br)cc2)c(=O)n(-c2ccccc2)n1C	-0.286
COc1cc(C)nc(N(Cc2ccccc2)S(=O)(=O)c2ccccc2)n1	2.43
COCCN(Cc1ccccc1)C(=S)Nc1ccc(OC(F)F)cc1	-0.227
CCOC(=O)COc1c(OC)cc(Cl)cc1C1Nc2ccccc2C(=O)N1c1ccccc1 (stereo not given)	0.355
Cc1cc(C(F)F)n2nc(C(=O)Nc3ccc(S(=O)(=O)N4CCCC4)cc3)nc2n1	-0.187
O=C(O)c1ccc(NC(=S)NC(NC(=O)c2ccco2)C(Cl)(Cl)Cl)cc1 (stereo not given)	-0.0488
O=C1CCC(=O)N1OCCCOc1ccc(Br)cc1Cl	0.401
COc1ccc(OC)c(/C=N/NC(=O)CC2C(=O)NN=C2C)c1 (stereo not given)	-0.12
CC1CCCCN1C(=O)CSc1nnc(-c2cccnc2)n1C1CCCCC1 (stereo not given)	0.109
CN(C)S(=O)(=O)c1cccc(C(=O)Nc2cc(Cl)cc(Cl)c2)c1	-0.468
Cc1cc2nnc(SC(C)C)n2c2ccccc12	-1.9
COCCN=c1scc(-c2cc(OC)ccc2OC)n1/N=C/c1c[nH]c2ccccc12	-0.343
Cc1ccc(-n2nnnc2-c2cnn(-c3cccc(F)c3)c2C(F)(F)F)cc1	0.0555
CCOc1ccc2nc(SCC(=O)c3ccccc3)sc2c1	0.303
CSc1nc2ccccc2cc1/C=C(\C#N)c1ccccc1	0.0152
Cc1ccc(Oc2c(C=O)c3ccccc3n2C)cc1	-0.989
CC1CC2=C(CC1/C=N/NC(N)=S)C(C)(C)CCC2 (stereo not given)	3.44 (active)
COC(=O)c1ccccc1NC(=S)NC(NC(=O)c1ccccc1[N+](=O)[O-])C(Cl)(Cl)Cl (stereo not given)	2.67
Cn1c(C(=O)NCCN2CCCCCC2)cc2c(=O)n(C)c3ccccc3c21	1.86
CCOC(=O)c1c(CNCCN(CC)CC)n(C)c2cc(Br)c(OC)cc12	3.02 (active)
S=c1[nH]nc(CSCc2ccc(Cl)cc2Cl)n1-c1ccccc1	15.5 (active)
C=C(C)C1CC=C(C)/C(=N/NC(=O)COc2ccc(C)cc2)C1 (stereo not given)	1.47

SMILES	z-score
Cc1cccc(NS(=O)(=O)c2cc(C(=O)N3CCc4ccccc4C3)ccc2Cl)c1C	-0.467
O=C(NCCOCCOCCNC(=O)c1cccnc1)c1cccnc1	0.119
O=C(NC(=S)Nc1ccc(CN2CCOCC2)cc1)c1cccc([N+](=O)[O-])c1	2.19
Cc1sc(NC(=O)c2sc3nc4c(C)cccc4cc3c2N)c(C#N)c1C	2.37
CC1(C)Cc2c(ccc3ccccc23)C(NNC(=O)c2cccnc2)=N1	0.408
O=C(NC(=S)Nc1cccc(NC(=O)c2ccccc2)c1)c1cccc([N+](=O)[O-])c1	-0.0765
N#C/C(=C\c1cn(CCOc2ccccc2F)c2ccccc12)C(=O)NCc1cccs1	-0.0588
OCCCCNCc1ccc(OCc2ccccc2)cc1	0.0747
CCCCNC(=S)N/N=C1\CCCCc2ccccc21	2.17
CCOc1ccc(C(=O)Nc2ccc3c(c2)OCCO3)cc1OC	-0.705
Cc1ccc(NC(=O)COc2ccccc2)c(NC(=O)c2ccccc2C)c1	0.00484
CCOC(=O)N1CCN(c2cc3[nH]c(=S)[nH]c3cc2F)CC1	-0.482
O=C(O)C1CC=CCC1C(=O)Nc1cc(Cl)ccc1Cl (stereo not given)	-0.205
CCCn1c(=O)[nH]c2ccccc21	-0.219
Cc1ccc(-n2c(C3CC3c3ccc(Cl)cc3)n[nH]c2=S)cc1 (stereo not given)	0.832
CC(C)C(=O)Nc1nnc(CCc2nnc(NC(=O)C(C)C)s2)s1	0.549
CCOC(=O)CSc1nc2cc(C(=O)NCc3ccco3)ccc2c(=O)n1C1CCCCC1	0.724
Cc1ccc2c(CC(=O)OC(C)C(=O)NCc3ccc4c(c3)OCO4)coc2c1 (stereo not given)	2.05
CCC(C(=O)OCC(=O)Nc1ccc(Cl)c(S(=O)(=O)N(C)C)c1)c1ccccc1 (stereo not given)	-2.23
CCc1nnc(NC(=O)C2COc3ccccc3O2)s1 (stereo not given)	0.0066
C=CCNC(=S)N/N=C(\C)c1ccc(OC)cc1	2.03
C/C(N)=C(/C#N)C(=O)CSc1nc2cc(Cl)ccc2c(=O)n1-c1ccc(C)cc1	2.69
COC(=O)c1sccc1NC(=O)CSc1ccccc1NS(=O)(=O)c1ccc(F)cc1	0.941

SMILES	z-score
Cc1ccsc1/C=N/NC(=O)c1cccs1	0.356
Cc1c(NC(=O)COC(=O)C(c2ccc(Cl)cc2)C(C)C)c(=O)n(-c2ccccc2)n1C (stereo not given)	-0.457
CCc1nnc(NC(=O)CSc2nc(-c3ccccc3)cc(-c3ccc(F)cc3)c2C#N)s1	-0.163
Cc1nc2ccc(NC3=NCCCCC3)cc2s1	0.806
O=C(CSc1n[nH]c(-c2ccco2)n1)Nc1sc2c(c1C(=O)Nc1ccccc1)CCCC2	-0.294
COc1cccc2c1OC[C@@H](CO)[C@H]2N(C)C(=O)Nc1ccccc1	6.33 (active)
CC1=CC(C)(C)N(C(=O)c2ccccc2)c2ccc(C)cc21	-0.576
COc1ccc(C(=O)Nc2ccc(Oc3ncnc4sc(-c5ccccc5)cc34)cc2)cc1OC	4.83 (active)
CCn1c(/C=C2\C(=O)Nc3ccccc32)nc2ccccc2c1=O	-0.221
Cc1ccc2oc(=O)c(/C=C(\O)c3sc(C)nc3C)nc2c1	-0.168
CCOC(=O)C1C(=O)OC2(CCCCC2)C1C(=O)OCC (stereo not given)	0.124
Cc1nc2ccsc2c(=O)n1-c1ccc(Cl)cc1	-0.0701
O=C(Nc1ccc(N2CCCC2)c(S(=O)(=O)Nc2cccc(C(F)(F)F)c2)c1)c1cccs1	-0.233
Cc1ccc(C(=O)OCC(=O)NCc2ccco2)cc1	-0.195
CCCCNC(=S)Nc1cccc2cnccc12	-0.208
Cc1ccc(-c2cnc(NC(=O)CCC(=O)N(C)Cc3ccccc3)n2C)cc1	-0.765
CCCNC(=O)C(NS(=O)(=O)c1cccc2nsnc12)c1ccccc1 (stereo not given)	-0.0978
CC(C)C(=O)Nc1ccc(-c2csc(-c3ccccc3)n2)cc1	-0.165
NC(=O)CSc1nc2c(sc3ccccc32)c(=O)n1CCCN1CCOCC1	0.869
O=C(O)CCSc1nc2ccccc2n1CCOc1ccccc1	0.105
Cc1ccccc1CSc1nnc(NC(=O)C2COc3ccccc3O2)s1 (stereo not given)	0.0129
Cc1ccc2nc(N3C(=O)C(O)=C(C(=O)c4ccco4)C3c3cccs3)sc2c1 (stereo not given)	-1.09
Cc1ccc(-c2n[nH]c(=S)n2/N=C/c2cccn2C)cc1	1.02

SMILES	z-score
CCC1=NN(C(=O)c2cccc(Br)c2)C(O)(c2ccc(Br)cc2)C1 (stereo not given)	3.84 (active)
COCCN=c1scc(-c2cccs2)n1/N=C/c1ccc(O)c(O)c1O	2.93
CS(=O)(=O)N1CCN(c2ccccc2NC(=O)c2cccc3ccccc23)CC1	-0.227
CCOC(=O)C(C)Sc1nc(C2CC2)cc(C(F)(F)F)c1C#N (stereo not given)	1.1
O=C(NC(=S)Nc1ccccc1N1CCOCC1)c1sc2ccccc2c1Cl	1.18
CCc1cccc2c(C(=O)COC(=O)/C=C/c3ccc(O)c(OC)c3)c[nH]c12	0.418
CCNC(=S)N/N=C1\CCCCc2ccccc21	1.57
CC(NC(=O)c1ccc(-c2cc(C(F)(F)F)ccc2Cl)o1)c1ccccc1 (stereo not given)	-0.132
O=[N+]([O-])c1ccccc1-c1cc(-c2ccccc2O)n[nH]1	-0.676
O=C(Nc1cccc(F)c1)NC1(C(=O)N2CCN3CCCC3C2)CCCCC1 (stereo not given)	0.517
COc1cc(C)c(-c2cc(C(=O)O)c(C)o2)cc1C(C)C	-0.106
COc1ccc(S(=O)(=O)NCCCCCC(=O)NCCCN2CCOCC2)cc1	2.89
N=C1/C(=C/c2cccn2-c2cccc([N+](=O)[O-])c2)C(=O)N=C2SC=CN12	-0.207
CN(CC(=O)Nn1cnnc1)S(=O)(=O)c1ccc(Br)cc1	4.35 (active)
Cc1cccc(CN(CC(=O)N/N=C/c2ccco2)S(=O)(=O)c2ccc(Cl)cc2)c1	0.848
CC(C)c1ccccc1NC(=O)COC(=O)/C=C/c1cccc([N+](=O)[O-])c1	5.9 (active)
CCC(=O)Nc1cccc(NC(=S)NC(=O)c2ccccc2)c1	-0.455
CCCn1c(SC(C(=O)Nc2cc(C)ccc2OC)c2ccccc2)nc2ccccc2c1=O (stereo not given)	3.61 (active)
Cc1[nH]n2c(=O)cc(C(C)C)nc2c1-c1ccccc1	-0.963
O=C(CCc1ccccc1)Nc1nnc(-c2cccs2)o1	0.129
O=C(Nc1ccc(NC(=S)NC(=O)c2cccs2)cc1)c1ccccc1	-0.193
CCCn1c2c(c(O)c(C(=O)NCCCN(CC)CC)c1=O)CCCC2	0.585
COc1c(Cl)cc(Cl)cc1CNCCNCCO	0.598
